This is an account of results in PubChem BioAssay (Tox21).

A number with no mark means an inactive call. Results filed as inconclusive are left out. The source made the active and inactive calls. Unless noted, calls come from the whole dose curve.

The nature of experiment [1]: Nuclear factor erythroid 2-related factor 2/antioxidant responsive element (Nrf2/ARE) small molecule agonists: qHTS cell viability counter screen in human keratinocytes (AID 1919968; active = well fitted curve in the direction sought with a large enough effect in the repeat runs; an effect the other way counts as inactive or inconclusive; note: nearly all actives have a fitted effect of over 55% in size; note: potency is the fitted concentration of half-maximal effect). In short, it runs like this:
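Cells of the KeratinoSens line were plated at 1,500 per well and left for 5 h before compound transfer from DMSO stocks. After a 23 h incubation (37 C, 5% CO2), CellTiter-Fluor was added. Signal was taken as fluorescence intensity 1 h later.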

A short description of experiment [2]: Nuclear factor erythroid 2-related factor 2/antioxidant responsive element (Nrf2/ARE) small molecule agonists: luciferase reporter gene qHTS assay in human keratinocytes (AID 1919969). Note: nearly all actives have a fitted effect of over 35% in size. Note: potency is the fitted concentration of half-maximal effect.
Experiment [3] has as its target Gonadotropin-releasing hormone receptor (Homo sapiens) (UniProt P30968). Briefly: Human gonadotropin-releasing hormone receptor (GnRHR) small molecule agonists, calcium flux assay in GnRHR-HEK293 cells (AID 1920063). Note: nearly all actives have a fitted effect of over 35% in size. In short, it runs like this: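 Compounds dissolved in DMSO are pin-transferred onto dye-loaded GnRHR-HEK293 cells, which were seeded 18 h before at 37 C/5% CO2. Calcium signal is read as fluorescence intensity at 1 s intervals for 3 min.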

Experiment [4] has as its target KiSS-1 receptor (Homo sapiens) (UniProt Q969F8). Briefly: Human kisspeptin (KISS1R) small molecule agonists, calcium flux assay in KISS1R-HEK293 cells (AID 1920064; active = well fitted curve in the direction sought with a large enough effect in the repeat runs; an effect the other way counts as inactive or inconclusive). In short, it runs like this: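 Cell line: HEK293, stable human KISS1R. Dye loading 1 h at 37 C after 18 h culture. Read: kinetic fluorescence, 480/540 nm, 3 min at 1 s intervals.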
Experiment [5] is described as follows: G protein-coupled receptor (GPCR) small molecule agonists, calcium flux assay: HEK293 wild type cell line counter screen (AID 1920065). In short, it runs like this: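 Tox21 10K compounds, 15 concentrations each in triplicate, pin-transferred in DMSO onto dye-loaded cells; kinetic read at 480/540 nm for 3 min, 1 s intervals.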
Experiment [6] is described as follows: p53 small molecule agonists, cell-based qHTS assay with human liver microsomes (AID 1963577).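 Note: p53 response element beta-lactamase reporter cells with liver microsomes plus NADPH.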 In short, it runs like this:
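HLM-supplemented p53RE-bla reporter assay: 16 h compound exposure at 37 C, microsomes and NADPH each 0.5 mg/mL final, read by fluorescence intensity.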

A short description of experiment [7]: p53 small molecule agonists, cell-based qHTS assay with rat liver microsomes (AID 1963578). In short, it runs like this:
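Quantitative HTS of the Tox21 10K library: p53RE-bla cells, rat liver microsomes plus NADPH at 0.5 mg/mL final each, 16 h at 37 C, beta-lactamase fluorescence detection.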

Experiment [8] in a line: p53 small molecule agonists, cell-based qHTS assay with rat liver microsomes: qHTS cell viability counter screen (AID 1963580). Note: nearly all actives have a fitted effect of over 45% in size. Note: potency is the fitted concentration of half-maximal effect. In short, it runs like this:
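Luminescent ATP readout (CellTiter-Glo, 30 min at room temperature) reports viability of p53RE-bla HCT-116 cells after 16 h at 37 C with test compounds under metabolic activation by rat liver microsomes and NADPH at 0.5 mg/mL final each.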

The nature of experiment [9]: p53 small molecule agonists, cell-based qHTS assay: qHTS cell viability counter screen (AID 1963581). Note: nearly all actives have a fitted effect of over 45% in size. Note: potency is the fitted concentration of half-maximal effect. In short, it runs like this: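 ATP content measured by luminescence in HCT-116 p53RE-bla cells treated 16 h at 37 C, same wells as the reporter screen.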
Experiment [10] in a line: p53 small molecule agonists, cell-based qHTS assay (AID 1963582; active = well fitted activation curve with a large enough effect in the signal ratio in the repeat runs, not every such curve was filed as active; the % refers to the signal ratio; note: potency is the fitted concentration of half-maximal effect). In short, it runs like this: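 16 h compound exposure (37 C) of p53 response element–bla cells, preceded by 5 h recovery at 37 C/5% CO2; read-out via LiveBLAzer B/G FRET substrate, 2 h RT, fluorescence intensity.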
Experiment [11] has as its target Muscarinic acetylcholine receptor M1 (Homo sapiens) (UniProt P11229). Briefly: Cholinergic receptor muscarinic 1 (CHRM1) small molecule antagonists, cell-based qHTS assay (AID 1963588). Note: nearly all actives have a fitted effect of over 40% in size. In short, it runs like this:
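Compounds were tested at 15 concentrations in three independent runs. Dye-loaded CHRM1-CHO cells were exposed 5 min at room temperature before stimulation by acetylcholine added at 50nM. Intracellular calcium was read kinetically on FDSS for 3 min.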

The target is the same in experiment [12]. As to the kind of experiment: Cholinergic receptor muscarinic 1 (CHRM1) small molecule agonists, cell-based qHTS assay (AID 1963589). Note: nearly all actives have a fitted effect of over 35% in size. In short, it runs like this: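 Homogeneous fluorescence calcium flux, agonist mode. Human M1-expressing CHO cells; compound dosed at 15 concentrations, three independent runs; signal sampled every 1 sec.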
A short description of experiment [13]: cAMP Responsive Elements (CRE) small molecule agonists, cell-based qHTS assay (AID 1963590). In short, it runs like this: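 HEK 293T cells stably bearing CRE-bla were plated at 2,000 cells per well and rested 18 h. Compounds, positive controls or DMSO were added for 3 h at 37 C. LiveBLAzer B/G substrate was then loaded for 2 h at room temperature.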
Experiment [14] is described as follows: cAMP Responsive Elements (CRE) small molecule antagonists, cell-based qHTS assay (AID 1963591; active = well fitted inhibition curve with a large enough effect in the signal ratio in the repeat runs, not every such curve was filed as active; the % refers to the signal ratio). In short, it runs like this:
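First, CRE-bla HEK293T cells settled 18 h at 37 C. Next, compound and 0.25 uM final NKH477 were applied for 3 h. Last, LiveBLAzer B/G substrate was loaded for 2 h at room temperature.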

Experiment [15] has as its target D(2) dopamine receptor (Homo sapiens) (UniProt P14416). Briefly: Dopamine D2 receptor (DRD2) small molecule agonists, cell-based qHTS assay (AID 1963594). Note: nearly all actives have a fitted effect of over 35% in size. In short, it runs like this:
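HEK293 cells stably expressing DRD2 were cultured 24 h at 37 C, then given Ro20-1724 (0.1 mM final) and compounds for 10 min at room temperature. NKH477 (200nM) was then added for 30 min. cAMP was read by HTRF.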

For experiment [16] the target is unchanged. As to the kind of experiment: Dopamine D2 receptor (DRD2) small molecule antagonists, cell-based qHTS assay (AID 1963595; active = well fitted inhibition curve with a large enough effect in the signal ratio in the repeat runs, with a control signal flat; the % refers to the signal ratio). In short, it runs like this:
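DRD2-HEK293; 0.1 mM Ro20-1724; cpd 10 min RT; NKH477 200 nM + quinpirole 12 nM, 30 min RT; HTRF cAMP (cAMP-d2/anti-cAMP cryptate), 665/620 nm ratio after 1 h.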

Experiment [17] concerns the target 5-hydroxytryptamine receptor 2A (Homo sapiens) (UniProt P28223). As to the kind of experiment: 5-hydroxytryptamine receptor 2A (HTR2A) small molecule antagonists, cell-based qHTS assay (AID 1963586). Note: nearly all actives have a fitted effect of over 45% in size. In short, it runs like this:
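CHO cells stably expressing human HTR2A were plated for 18 h at 37 C, then loaded with calcium dye for 1 h. Compounds were preincubated 5 min at room temperature before DOI (4 nM solution) was added. Kinetic fluorescence was read for 3 min.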

Experiment [18] has the same target. Briefly: 5-hydroxytryptamine receptor 2A (HTR2A) small molecule agonists, cell-based qHTS assay (AID 1963587). Note: nearly all actives have a fitted effect of over 30% in size. In short, it runs like this:
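HTR2A-CHO cells, plated 18 h at 37 C/5% CO2, dye-loaded 1 h at 37 C; compounds in DMSO added by pin tool (agonist mode). Intracellular calcium flux read as kinetic fluorescence on FDSS over 2 min at 1 s intervals.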

Experiment [19] concerns the target Beta-2 adrenergic receptor (Homo sapiens) (UniProt P07550). As to the kind of experiment: Adrenergic beta2 receptor (ADRB2) small molecule antagonists, cell-based qHTS assay (AID 1963592). Note: series mostly up to about 92 µM; nearly all actives have a fitted effect of over 50% in size. In short, it runs like this:
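Assay format: CHO-ADRB2 cells, 18-20hr seeding at 37C/5% CO2, then compound plus 1nM isoproterenol agonist mix for 0.5hr RT. Homogeneous time-resolved fluorescence cAMP detection after 1hr, expressed as 665/615 nm ratio.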
% is set by controls: 0 for no effect and ±100 for the full control effect.

Chain of 5-hydroxytryptamine receptor 2A (Homo sapiens) (P28223 whole entry, looked up): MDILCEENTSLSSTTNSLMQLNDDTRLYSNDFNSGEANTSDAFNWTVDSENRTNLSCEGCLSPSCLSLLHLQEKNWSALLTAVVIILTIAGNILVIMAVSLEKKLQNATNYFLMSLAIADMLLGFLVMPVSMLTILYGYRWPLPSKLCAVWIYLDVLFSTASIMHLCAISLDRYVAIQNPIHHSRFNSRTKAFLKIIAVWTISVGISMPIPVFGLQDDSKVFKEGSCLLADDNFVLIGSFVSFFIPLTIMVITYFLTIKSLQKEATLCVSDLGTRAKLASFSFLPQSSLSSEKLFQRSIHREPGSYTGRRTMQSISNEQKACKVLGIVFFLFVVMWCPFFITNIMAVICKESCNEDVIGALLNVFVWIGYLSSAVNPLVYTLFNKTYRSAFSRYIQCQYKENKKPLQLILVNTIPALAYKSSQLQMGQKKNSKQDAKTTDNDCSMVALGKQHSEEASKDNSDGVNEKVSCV
Chain of KiSS-1 receptor (Homo sapiens) (Q969F8 whole entry, looked up): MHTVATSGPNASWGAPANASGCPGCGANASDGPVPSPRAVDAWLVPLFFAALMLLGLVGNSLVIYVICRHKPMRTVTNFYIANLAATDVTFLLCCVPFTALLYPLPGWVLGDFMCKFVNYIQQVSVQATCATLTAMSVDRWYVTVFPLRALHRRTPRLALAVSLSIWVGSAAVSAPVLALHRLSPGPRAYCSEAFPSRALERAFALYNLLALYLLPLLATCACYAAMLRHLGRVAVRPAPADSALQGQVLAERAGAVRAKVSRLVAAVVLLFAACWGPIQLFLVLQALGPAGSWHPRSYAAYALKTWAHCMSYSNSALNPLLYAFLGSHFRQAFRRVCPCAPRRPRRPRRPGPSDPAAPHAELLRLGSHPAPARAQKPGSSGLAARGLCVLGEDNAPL
Chain of D(2) dopamine receptor (Homo sapiens) (P14416 whole entry, looked up): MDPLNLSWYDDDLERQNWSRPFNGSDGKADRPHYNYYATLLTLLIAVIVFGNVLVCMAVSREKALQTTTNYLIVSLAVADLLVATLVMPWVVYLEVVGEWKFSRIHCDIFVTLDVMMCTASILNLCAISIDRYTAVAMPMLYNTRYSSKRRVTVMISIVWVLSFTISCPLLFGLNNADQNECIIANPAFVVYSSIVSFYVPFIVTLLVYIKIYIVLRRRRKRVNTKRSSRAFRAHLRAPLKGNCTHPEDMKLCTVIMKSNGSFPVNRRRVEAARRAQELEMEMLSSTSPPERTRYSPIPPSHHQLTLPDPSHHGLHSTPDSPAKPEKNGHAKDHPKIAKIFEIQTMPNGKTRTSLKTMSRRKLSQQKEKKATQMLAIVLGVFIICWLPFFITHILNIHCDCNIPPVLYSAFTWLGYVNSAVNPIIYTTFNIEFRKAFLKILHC
Chain of Gonadotropin-releasing hormone receptor (Homo sapiens) (P30968 whole entry, looked up): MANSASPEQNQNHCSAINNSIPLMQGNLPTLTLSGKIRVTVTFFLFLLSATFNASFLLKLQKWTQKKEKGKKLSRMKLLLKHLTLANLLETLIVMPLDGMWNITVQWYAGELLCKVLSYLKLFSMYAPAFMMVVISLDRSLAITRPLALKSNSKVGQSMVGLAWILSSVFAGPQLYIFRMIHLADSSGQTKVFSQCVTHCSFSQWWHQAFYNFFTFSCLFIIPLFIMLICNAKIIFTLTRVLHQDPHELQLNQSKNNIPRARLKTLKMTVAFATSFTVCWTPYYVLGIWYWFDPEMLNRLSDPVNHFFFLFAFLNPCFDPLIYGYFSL
Chain of Muscarinic acetylcholine receptor M1 (Homo sapiens) (P11229 whole entry, looked up): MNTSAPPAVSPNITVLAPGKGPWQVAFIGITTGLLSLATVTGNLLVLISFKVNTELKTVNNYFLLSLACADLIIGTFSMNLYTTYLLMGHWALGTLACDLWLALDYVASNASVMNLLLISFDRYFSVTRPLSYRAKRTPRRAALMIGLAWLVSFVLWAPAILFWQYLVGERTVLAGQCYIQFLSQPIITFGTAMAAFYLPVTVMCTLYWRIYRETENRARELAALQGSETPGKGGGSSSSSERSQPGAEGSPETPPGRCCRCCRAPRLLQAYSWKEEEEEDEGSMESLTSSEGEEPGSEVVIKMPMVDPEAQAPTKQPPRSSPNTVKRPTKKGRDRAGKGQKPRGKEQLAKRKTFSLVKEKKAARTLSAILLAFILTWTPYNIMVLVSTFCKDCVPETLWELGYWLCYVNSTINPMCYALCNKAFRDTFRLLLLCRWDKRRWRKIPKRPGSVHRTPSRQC
Chain of Beta-2 adrenergic receptor (Homo sapiens) (P07550 whole entry, looked up): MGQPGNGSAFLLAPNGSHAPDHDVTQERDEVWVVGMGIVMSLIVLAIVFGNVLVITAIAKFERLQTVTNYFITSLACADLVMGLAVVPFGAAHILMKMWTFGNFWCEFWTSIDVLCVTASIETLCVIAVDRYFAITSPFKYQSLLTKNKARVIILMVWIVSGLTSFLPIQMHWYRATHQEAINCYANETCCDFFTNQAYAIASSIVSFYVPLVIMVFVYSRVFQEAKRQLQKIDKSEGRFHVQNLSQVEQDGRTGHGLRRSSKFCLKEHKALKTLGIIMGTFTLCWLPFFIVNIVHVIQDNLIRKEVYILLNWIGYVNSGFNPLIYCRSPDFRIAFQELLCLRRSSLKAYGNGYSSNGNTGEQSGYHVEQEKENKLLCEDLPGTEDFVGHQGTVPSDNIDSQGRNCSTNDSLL

In the case of `CC(=O)Nc1ccc(OCC(O)CNC(C)C)cc1` (stereo not given), the Potency entry in experiment [1], in experiment [2], in experiment [3], in experiment [6], in experiment [7] and in [8] was “inactive” each time. Further, the Potency entry in experiment [9], in experiment [10], in [11], in experiment [12], in experiment [13] and in experiment [14] was “inactive” in each case. In addition, the Potency entry in [15] and in experiment [16] was “inactive” in each case. The outcome in experiment [4] and in experiment [5] was inactive.

With `Nc1nc(CC(=O)O)cs1`, the Potency entry in experiment [1], in [2], in experiment [3], in [6], in experiment [7] and in experiment [8] was “inactive” in each case. In addition, the Potency result in experiment [9], in [10], in [17], in experiment [18], in experiment [11] and in experiment [19] was “inactive” throughout. Besides, the Potency result in [15] and in [16] was “inactive” in each case. The result in experiment [4] and in experiment [5] was inactive.

For the compound `CC(NN)c1ccccc1` (stereo not given), the activity change, negative = cytotoxicity in [1] is -0.107% [at 19 µM]; in experiment [8], 2.75% [at 13.5 µM]; in experiment [9], 23.1% [at 13.5 µM]. Moreover, the activity, positive = activation in [2] was -1.07% [at 19 µM]. Besides, the activity change in experiment [3] was -0.677% [at 11.8 µM, active compounds read high]. Besides, the activation in [4] was -0.175% [at 15.8 µM]; in experiment [5] it was -1.16% [at 11.8 µM]; in experiment [6], -2.41% [at 13.5 µM]; in experiment [7] it was -0.8% [at 13.6 µM]; in [10], -1.5% [at 13.5 µM]; in experiment [18], 1.19% [at 15.9 µM]. The activation is -0.272% [at 19 µM] in [13] and 12.1% [at 19 µM] in [15]. The activity, negative = inhibition in experiment [17] was 14.8% [at 12.7 µM]; in experiment [11], 10.3% [at 12.6 µM]. Also, the activity change, negative = inhibition in experiment [14] is -6.39% [at 18.9 µM]; in experiment [19], 10.7% [at 19 µM]; in [16], 4.23% [at 18.9 µM].

As to `CCN(CC)c1ccc(C(=C2C=CC(=[N+](CC)CC)C=C2)c2ccc(S(=O)(=O)O)cc2S(=O)(=O)[O-])cc1`, the Potency was 24.3 µM (active) in experiment [1], 18.2 µM (active) in experiment [8] and 9.13 µM (active) in experiment [9]. In addition, the Potency result in experiment [2], in [3], in [6], in [7], in [10] and in [17] was “inactive” each time. Further, the Potency entry in experiment [12], in [13] and in experiment [14] was “inactive” each time. Also, the outcome in experiment [4] and in [5] was inactive.

Turning to `COc1ccc(C(=O)Nc2nc3ccccc3c(NCc3ccccc3)c2C#N)cc1`, the Potency entry in experiment [1], in experiment [2], in experiment [3], in experiment [6], in [7] and in experiment [8] was “inactive” in each case. In addition, the Potency result in experiment [9], in experiment [10], in experiment [17], in experiment [18], in experiment [11] and in experiment [12] was “inactive” each time. Besides, the Potency entry in experiment [15] and in experiment [16] was “inactive” throughout. The outcome in experiment [4] and in experiment [5] was inactive.

Take `Cc1ccnc2ccccc12`: the Potency entry in experiment [1], in experiment [3], in [6], in experiment [7], in experiment [8] and in experiment [9] was “inactive” each time. Moreover, the Potency entry in [10], in experiment [17], in experiment [18], in experiment [11], in experiment [12] and in experiment [14] was “inactive” in each case. Besides, the Potency entry in [19], in [15] and in experiment [16] was “inactive” each time. In addition, the Potency in experiment [2] is 68.4 µM (active). Further, the result in experiment [4] and in experiment [5] was inactive.

`CC(C)C[C@H](NC(=O)[C@H](CCc1ccccc1)NC(=O)CN1CCOCC1)C(=O)N[C@@H](Cc1ccccc1)C(=O)N[C@@H](CC(C)C)C(=O)[C@@]1(C)CO1`: the Potency in [1] was 0.298 µM (active); in [2], 0.106 µM (active); in experiment [8], 4.46 µM (active); in [9] it was 0.63 µM (active); in [10] it was 0.112 µM (active). Also, the Potency entry in experiment [3], in experiment [6], in [7], in experiment [17], in experiment [18] and in experiment [11] was “inactive” each time. Further, the Potency entry in experiment [12], in [19], in [15] and in experiment [16] was “inactive” throughout. Moreover, the result in [4] and in experiment [5] was inactive.
